Assay results: PubChem BioAssay (EPA / NIEHS)
Several values for one entry are separate records, joined by “and”; a condition that tells them apart may be missing. Equal values may be shown once. Some structures have more than one record in an assay (separate samples or runs), and their calls can disagree. Activity calls are given as the source filed them. The calls were made as follows: active = hit-call score of the fitted dose curve at least 0.9, where 1 is the maximum; inactive = score below 0.9.

Test: CCTE_Shafer_MEA_dev_interburst_interval_mean: CCTE's Neural Network Formation Assay for Mean Interburst Interval, Shafer Lab (AID 2284046)
Protocol: CCTE_Shafer_MEA_dev assay is conducted using Axion Biosystems 48 well microelectrode array (MEA) plates and Maestro recording system. Each well of the MEA plate contains a grid of 16 microelectrodes embedded in the culture surface. Electrically active cells, such as neurons, can be cultured over the electrodes, and electrical activity in these cells can be recorded extracellularly. The spontaneous firing of neurons is captured from each electrode on a microsecond timescale providing both temporally and spatially precise data. […] The CCTE_Shafer_MEA_dev assay uses primary cultures of rat cortical neurons. Recordings are made on days post-plating 5, 7, 9 and 12. As these cultures mature over time, neural networks develop functional activity and form cohesive networks in which electrical activity can be highly coordinated. CCTE_Shafer_MEA_dev_interburst_interval_mean is 1 of 19 assay components of the CCTE_Shafer_MEA_dev assay. It measures the average time interval between consecutive single-electrode bursts (temporally-clustered groups of action potential firing) during a recording in a microelectrode array (MEA) using Axion Biosystems Maestro 768 channel amplifier with the AxIS adaptive spike detector. The mean inter-burst interval is averaged across the actively bursting electrodes to report a well-mean value. To collapse across multiple recordings made on days post-plating 5, 7, 9 and 12, the trapezoidal area-under-the-curve of the component is calculated.Data from the assay component CCTE_Shafer_MEA_dev_interburst_interval_mean was analyzed into 1 assay endpoint. This assay endpoint, CCTE_Shafer_MEA_dev_interburst_interval_mean, was analyzed in the negative analysis fitting direction relative to DMSO as the negative control and baseline of activity. Using a type of functional reporter, gain or loss-of-signal activity can be used to understand electrical activity.
On the day prior to culture, each well was coated thoroughly with 150 uL of 0.05% polyethyleneimine (PEI, Sigma Cat P3143) in 50 mM HEPES (Sigma Cat H7523) at a pH of 8. The plate was incubated at 37C for one hour. PEI was rinsed out with 500 uL of sterile water three times. Plates were stored at 4C until the day of culture. This culture was plated at a seeding density of 1.5 x 10^5 cells/well on a 48-well MEA plate, prepared as described above. Cells were administered via a 25 uL media/laminin ([…]; Sigma Cat L2020-1MG) drop directly onto the microelectrode array, as adding the cells with the laminin results in better attachment than pre-coating with laminin. After 2 hours, an additional 475 uL of cortical media was added and the cells returned to the incubator. Exposure starts at day 0 of plating and is continued over twelve days of network development until the experiment is terminated. Cells are fed with fresh medium on DIV 5 and 9, following the recordings on those days. The entire volume of media in the well is exchanged and any vehicle or compound treatment is renewed. Complete details are found in OP-NHEERL/ISTD/SBB/TJS/2015-03-r0 (available on request, email shafer.tim@epa.gov). Measurement of the electrical activity is non-invasive, and recordings can be made from the same plate over multiple different days of the culture. In cortical neurons, this allows for the measurement of extracellular action potentials over the period during which networks form in the MEA plate.

| Structure (SMILES) | AC50 | outcome |
| --- | --- | --- |
| COP(=O)(OC)OC=C(Cl)Cl | 2.02 µM (active) | inactive |
| CC[C@H](C)[C@H]1O[C@]2(C=C[C@@H]1C)C[C@@H]1C[C@@H](C/C=C(\C)[C@@H](O[C@H]3C[C@H](OC)[C@@H](O[C@H]4C[C@H](OC)[C@@H](O)[C@H](C)O4)[C@H](C)O3)[C@@H](C)/C=C/C=C3\CO[C@@H]4[C@H](O)C(C)=C[C@@H](C(=O)O1)[C@]34O)O2 (tested in a mixture with another compound) | 12.2 nM (active) and 2.7 nM (active) |  |
| CC1(c2ccc(Oc3ccccc3)cc2)OC(=O)N(Nc2ccccc2)C1=O (stereo unspecified) | 4.55 µM (active) |  |
| COP(=S)(OC)Oc1ccc([N+](=O)[O-])cc1 |  | inactive |
| O=C(O)COc1ccc(Cl)cc1Cl |  | inactive |
| CC1(C)C(C=C(Cl)Cl)C1C(=O)OC(C#N)c1ccc(F)c(Oc2ccccc2)c1 (stereo unspecified) | 49.9 µM (active) and 21 µM (active) | inactive |
| CC(C)N(C(=O)COc1nnc(C(F)(F)F)s1)c1ccc(F)cc1 |  | inactive |
| CCC(C)(C)C(=O)OC1=C(c2ccc(Cl)cc2Cl)C(=O)OC12CCCCC2 |  | inactive |
| O=C(O)C(F)(F)C(F)(F)C(F)(F)C(F)(F)C(F)(F)C(F)(F)C(F)(F)F |  | inactive |
| O=S(=O)(O)C(F)(F)C(F)(F)C(F)(F)C(F)(F)C(F)(F)C(F)(F)C(F)(F)C(F)(F)F |  | inactive |
| O=S1OCC2C(CO1)C1(Cl)C(Cl)=C(Cl)C2(Cl)C1(Cl)Cl (stereo unspecified) |  | inactive |
| Oc1cc(Cl)ccc1Oc1ccc(Cl)cc1Cl | 15.6 µM (active) |  |
| CNC(=O)CSP(=S)(OC)OC |  | inactive |
| O=[N+]([O-])/N=C1\NCCN1Cc1ccc(Cl)nc1 |  | inactive |
